Assay results taken from ChEMBL document CHEMBL1961873, “Compounds: GSK PKIS; Assays: Nanosyn kinase panel” (2012).

Legend:
[1] = target: T1, Inhibitor of nuclear factor kappa-B kinase subunit epsilon (Homo sapiens) (UniProt Q14164); conditions: at 1 µM;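 note: reported values are averaged percent inhibition figures against human IKKε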
T1 sequence (whole entry): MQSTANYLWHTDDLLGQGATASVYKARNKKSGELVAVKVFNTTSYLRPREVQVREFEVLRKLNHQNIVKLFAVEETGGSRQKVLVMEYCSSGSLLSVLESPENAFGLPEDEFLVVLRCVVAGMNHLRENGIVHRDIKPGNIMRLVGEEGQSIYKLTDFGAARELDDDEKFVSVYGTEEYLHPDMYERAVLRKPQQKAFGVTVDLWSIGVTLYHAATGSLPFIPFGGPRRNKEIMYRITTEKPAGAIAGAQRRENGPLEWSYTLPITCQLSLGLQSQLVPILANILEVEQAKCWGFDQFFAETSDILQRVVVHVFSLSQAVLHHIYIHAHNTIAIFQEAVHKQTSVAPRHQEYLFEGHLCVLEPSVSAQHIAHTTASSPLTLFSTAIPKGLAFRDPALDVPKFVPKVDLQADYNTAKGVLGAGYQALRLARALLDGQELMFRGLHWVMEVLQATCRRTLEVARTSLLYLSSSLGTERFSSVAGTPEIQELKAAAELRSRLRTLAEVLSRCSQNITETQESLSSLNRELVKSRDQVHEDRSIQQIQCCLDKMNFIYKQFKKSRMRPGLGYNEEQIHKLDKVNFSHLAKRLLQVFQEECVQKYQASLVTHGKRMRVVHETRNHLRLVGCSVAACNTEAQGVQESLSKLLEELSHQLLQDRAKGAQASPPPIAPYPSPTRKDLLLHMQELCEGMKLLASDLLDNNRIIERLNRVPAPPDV

[2] = target: T2, Serine/threonine-protein kinase Nek1 (Homo sapiens) (UniProt Q96PY6); conditions: at 0.1 µM
T2 sequence (whole entry): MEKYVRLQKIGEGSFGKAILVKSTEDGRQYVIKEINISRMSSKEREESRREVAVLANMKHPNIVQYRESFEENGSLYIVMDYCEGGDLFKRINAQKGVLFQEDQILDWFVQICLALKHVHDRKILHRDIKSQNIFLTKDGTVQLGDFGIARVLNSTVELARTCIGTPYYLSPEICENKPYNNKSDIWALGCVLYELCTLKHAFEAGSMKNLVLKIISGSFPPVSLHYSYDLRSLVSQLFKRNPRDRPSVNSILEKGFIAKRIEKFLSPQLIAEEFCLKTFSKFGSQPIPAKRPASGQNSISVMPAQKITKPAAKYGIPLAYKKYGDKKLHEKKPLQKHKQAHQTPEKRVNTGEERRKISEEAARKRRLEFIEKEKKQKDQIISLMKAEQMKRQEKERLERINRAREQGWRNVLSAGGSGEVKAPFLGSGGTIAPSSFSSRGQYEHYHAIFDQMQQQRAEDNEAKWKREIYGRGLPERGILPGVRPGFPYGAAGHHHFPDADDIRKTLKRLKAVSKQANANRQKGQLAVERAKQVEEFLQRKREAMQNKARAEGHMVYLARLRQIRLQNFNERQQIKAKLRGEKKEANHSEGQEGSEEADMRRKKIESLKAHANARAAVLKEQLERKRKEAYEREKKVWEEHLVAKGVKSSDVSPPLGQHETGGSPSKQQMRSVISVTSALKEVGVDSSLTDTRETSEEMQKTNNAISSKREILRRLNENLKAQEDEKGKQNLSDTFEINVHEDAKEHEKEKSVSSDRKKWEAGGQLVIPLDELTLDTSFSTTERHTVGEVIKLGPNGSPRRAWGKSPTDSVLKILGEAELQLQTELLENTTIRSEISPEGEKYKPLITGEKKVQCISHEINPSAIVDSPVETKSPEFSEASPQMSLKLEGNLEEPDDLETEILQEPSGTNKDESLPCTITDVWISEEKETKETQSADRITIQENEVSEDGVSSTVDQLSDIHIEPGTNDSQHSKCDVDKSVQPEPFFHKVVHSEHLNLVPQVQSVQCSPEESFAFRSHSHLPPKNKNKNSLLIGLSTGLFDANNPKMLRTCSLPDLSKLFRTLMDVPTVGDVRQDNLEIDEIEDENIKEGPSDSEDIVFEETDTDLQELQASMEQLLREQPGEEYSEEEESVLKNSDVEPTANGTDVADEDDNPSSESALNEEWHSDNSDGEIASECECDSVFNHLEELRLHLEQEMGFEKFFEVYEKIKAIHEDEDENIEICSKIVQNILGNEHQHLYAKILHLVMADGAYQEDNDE

[3] = target: T2, Serine/threonine-protein kinase Nek1 (Homo sapiens); conditions: at 1 µM
[4] = target: T3, Serine/threonine-protein kinase Nek2 (Homo sapiens) (UniProt P51955); conditions: at 0.1 µM
T3 sequence (whole entry): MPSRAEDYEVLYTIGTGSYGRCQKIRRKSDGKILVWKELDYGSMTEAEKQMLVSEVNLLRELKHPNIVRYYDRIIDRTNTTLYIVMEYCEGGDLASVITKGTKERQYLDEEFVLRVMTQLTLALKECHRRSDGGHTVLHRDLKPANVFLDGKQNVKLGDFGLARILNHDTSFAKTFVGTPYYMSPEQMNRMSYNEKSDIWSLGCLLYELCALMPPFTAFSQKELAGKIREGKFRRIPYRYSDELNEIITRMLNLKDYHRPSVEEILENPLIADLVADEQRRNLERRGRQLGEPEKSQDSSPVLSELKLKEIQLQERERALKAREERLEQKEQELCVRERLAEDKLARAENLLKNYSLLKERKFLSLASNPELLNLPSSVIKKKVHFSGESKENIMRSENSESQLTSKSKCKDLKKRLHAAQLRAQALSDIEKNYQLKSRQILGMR

[5] = target: T3, Serine/threonine-protein kinase Nek2 (Homo sapiens); conditions: at 1 µM
[6] = target: Serine/threonine-protein kinase Nek6 (Homo sapiens) (UniProt Q9HC98); conditions: at 0.1 µM
Serine/threonine-protein kinase Nek6 (Homo sapiens), sequence (Q9HC98 whole entry): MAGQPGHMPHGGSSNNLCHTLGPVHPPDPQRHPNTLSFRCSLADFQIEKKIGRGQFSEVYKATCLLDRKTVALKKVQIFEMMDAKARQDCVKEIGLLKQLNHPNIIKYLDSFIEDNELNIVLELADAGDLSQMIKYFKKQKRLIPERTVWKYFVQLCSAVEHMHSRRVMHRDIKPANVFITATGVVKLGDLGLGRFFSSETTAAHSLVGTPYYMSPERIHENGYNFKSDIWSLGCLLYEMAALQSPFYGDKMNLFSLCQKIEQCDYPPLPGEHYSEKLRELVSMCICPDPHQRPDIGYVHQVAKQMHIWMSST

[7] = target: Serine/threonine-protein kinase Nek6 (Homo sapiens) (UniProt Q9HC98); conditions: at 1 µM
[8] = target: Serine/threonine-protein kinase Nek7 (Homo sapiens) (UniProt Q8TDX7); conditions: at 0.1 µM
Serine/threonine-protein kinase Nek7 (Homo sapiens), sequence (Q8TDX7 whole entry, looked up): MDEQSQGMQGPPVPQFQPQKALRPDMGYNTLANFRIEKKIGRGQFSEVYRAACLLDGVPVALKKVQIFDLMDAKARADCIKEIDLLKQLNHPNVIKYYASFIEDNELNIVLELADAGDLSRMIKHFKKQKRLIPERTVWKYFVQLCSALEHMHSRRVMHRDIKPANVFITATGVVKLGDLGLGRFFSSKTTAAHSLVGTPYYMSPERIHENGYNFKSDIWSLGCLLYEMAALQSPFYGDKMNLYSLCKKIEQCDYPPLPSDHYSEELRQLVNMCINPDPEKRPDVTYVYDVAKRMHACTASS

[9] = target: Serine/threonine-protein kinase Nek7 (Homo sapiens) (UniProt Q8TDX7); conditions: at 1 µM
[10] = target: T4, Serine/threonine-protein kinase Nek9 (Homo sapiens) (UniProt Q8TD19); conditions: at 0.1 µM
T4 sequence (whole entry): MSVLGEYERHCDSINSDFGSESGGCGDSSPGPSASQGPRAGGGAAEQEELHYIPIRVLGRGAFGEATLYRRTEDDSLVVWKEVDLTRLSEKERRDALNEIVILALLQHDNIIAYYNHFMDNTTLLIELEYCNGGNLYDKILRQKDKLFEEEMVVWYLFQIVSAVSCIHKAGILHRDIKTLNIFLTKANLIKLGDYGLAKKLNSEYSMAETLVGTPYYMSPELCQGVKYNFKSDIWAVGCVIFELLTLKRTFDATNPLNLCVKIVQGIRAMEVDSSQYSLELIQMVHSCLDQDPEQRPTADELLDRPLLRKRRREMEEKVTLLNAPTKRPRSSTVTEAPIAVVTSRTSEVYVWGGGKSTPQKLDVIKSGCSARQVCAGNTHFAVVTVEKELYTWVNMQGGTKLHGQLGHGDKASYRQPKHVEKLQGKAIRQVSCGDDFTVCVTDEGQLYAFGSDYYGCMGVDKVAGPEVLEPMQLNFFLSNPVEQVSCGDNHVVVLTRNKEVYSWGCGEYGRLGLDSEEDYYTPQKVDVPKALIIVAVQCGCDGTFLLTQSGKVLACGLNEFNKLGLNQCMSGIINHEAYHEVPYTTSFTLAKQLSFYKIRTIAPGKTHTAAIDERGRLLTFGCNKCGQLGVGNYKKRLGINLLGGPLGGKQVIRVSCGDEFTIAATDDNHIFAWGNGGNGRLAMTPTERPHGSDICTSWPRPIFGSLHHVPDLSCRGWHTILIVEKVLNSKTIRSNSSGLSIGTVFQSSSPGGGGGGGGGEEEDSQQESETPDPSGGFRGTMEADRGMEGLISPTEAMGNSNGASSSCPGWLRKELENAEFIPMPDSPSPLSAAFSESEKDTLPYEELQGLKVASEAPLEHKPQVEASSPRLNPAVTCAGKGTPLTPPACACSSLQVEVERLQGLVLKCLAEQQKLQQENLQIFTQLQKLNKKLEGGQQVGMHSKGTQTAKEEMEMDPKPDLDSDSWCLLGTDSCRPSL

[11] = target: T4, Serine/threonine-protein kinase Nek9 (Homo sapiens); conditions: at 1 µM
[12] = target: Serine/threonine-protein kinase PLK1 (Homo sapiens) (UniProt P53350); conditions: at 0.1 µM
Serine/threonine-protein kinase PLK1 (Homo sapiens), sequence (P53350 whole entry): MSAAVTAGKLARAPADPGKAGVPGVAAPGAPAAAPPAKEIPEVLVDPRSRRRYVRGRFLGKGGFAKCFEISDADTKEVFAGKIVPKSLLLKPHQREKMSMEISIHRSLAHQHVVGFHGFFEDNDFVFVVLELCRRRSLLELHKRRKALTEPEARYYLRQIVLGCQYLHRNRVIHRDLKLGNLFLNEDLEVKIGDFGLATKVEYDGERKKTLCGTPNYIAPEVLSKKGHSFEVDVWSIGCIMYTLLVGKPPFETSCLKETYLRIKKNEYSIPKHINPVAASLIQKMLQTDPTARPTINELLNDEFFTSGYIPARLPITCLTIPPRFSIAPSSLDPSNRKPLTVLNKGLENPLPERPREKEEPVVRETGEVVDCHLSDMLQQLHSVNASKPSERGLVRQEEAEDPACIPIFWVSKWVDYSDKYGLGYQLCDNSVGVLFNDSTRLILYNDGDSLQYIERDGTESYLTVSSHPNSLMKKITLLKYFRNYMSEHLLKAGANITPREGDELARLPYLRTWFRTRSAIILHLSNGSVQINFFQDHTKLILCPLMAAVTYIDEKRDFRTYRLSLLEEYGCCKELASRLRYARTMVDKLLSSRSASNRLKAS

[13] = target: Serine/threonine-protein kinase PLK1 (Homo sapiens) (UniProt P53350); conditions: at 1 µM
[14] = target: T5, Dual specificity protein kinase TTK (Homo sapiens) (UniProt P33981); conditions: at 0.1 µM
T5 sequence (whole entry): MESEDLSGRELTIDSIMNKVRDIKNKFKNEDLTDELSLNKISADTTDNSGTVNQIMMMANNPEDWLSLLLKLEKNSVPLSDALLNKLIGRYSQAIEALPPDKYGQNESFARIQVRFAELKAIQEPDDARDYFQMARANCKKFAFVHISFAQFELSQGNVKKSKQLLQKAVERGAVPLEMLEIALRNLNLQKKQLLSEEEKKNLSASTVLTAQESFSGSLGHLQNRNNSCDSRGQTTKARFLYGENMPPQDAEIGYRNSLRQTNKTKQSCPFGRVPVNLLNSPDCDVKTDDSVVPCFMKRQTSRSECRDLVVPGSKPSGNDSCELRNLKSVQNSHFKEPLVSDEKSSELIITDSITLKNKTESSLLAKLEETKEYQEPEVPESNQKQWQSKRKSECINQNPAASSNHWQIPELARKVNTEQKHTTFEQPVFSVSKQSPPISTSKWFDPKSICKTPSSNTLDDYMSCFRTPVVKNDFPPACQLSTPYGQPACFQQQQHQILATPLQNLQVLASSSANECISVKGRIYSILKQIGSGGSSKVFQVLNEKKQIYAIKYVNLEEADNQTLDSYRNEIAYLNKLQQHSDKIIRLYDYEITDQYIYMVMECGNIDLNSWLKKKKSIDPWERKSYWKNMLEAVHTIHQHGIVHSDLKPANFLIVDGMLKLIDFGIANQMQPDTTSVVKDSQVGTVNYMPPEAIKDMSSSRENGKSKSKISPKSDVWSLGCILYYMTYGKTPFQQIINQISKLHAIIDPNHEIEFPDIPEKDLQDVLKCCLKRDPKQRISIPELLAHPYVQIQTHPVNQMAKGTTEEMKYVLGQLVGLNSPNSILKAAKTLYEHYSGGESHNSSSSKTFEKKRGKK

[15] = tested on: T6, Receptor-type tyrosine-protein kinase FLT3 (Homo sapiens), P36888 [D835Y]; conditions: at 1 µM
T6 sequence (whole entry): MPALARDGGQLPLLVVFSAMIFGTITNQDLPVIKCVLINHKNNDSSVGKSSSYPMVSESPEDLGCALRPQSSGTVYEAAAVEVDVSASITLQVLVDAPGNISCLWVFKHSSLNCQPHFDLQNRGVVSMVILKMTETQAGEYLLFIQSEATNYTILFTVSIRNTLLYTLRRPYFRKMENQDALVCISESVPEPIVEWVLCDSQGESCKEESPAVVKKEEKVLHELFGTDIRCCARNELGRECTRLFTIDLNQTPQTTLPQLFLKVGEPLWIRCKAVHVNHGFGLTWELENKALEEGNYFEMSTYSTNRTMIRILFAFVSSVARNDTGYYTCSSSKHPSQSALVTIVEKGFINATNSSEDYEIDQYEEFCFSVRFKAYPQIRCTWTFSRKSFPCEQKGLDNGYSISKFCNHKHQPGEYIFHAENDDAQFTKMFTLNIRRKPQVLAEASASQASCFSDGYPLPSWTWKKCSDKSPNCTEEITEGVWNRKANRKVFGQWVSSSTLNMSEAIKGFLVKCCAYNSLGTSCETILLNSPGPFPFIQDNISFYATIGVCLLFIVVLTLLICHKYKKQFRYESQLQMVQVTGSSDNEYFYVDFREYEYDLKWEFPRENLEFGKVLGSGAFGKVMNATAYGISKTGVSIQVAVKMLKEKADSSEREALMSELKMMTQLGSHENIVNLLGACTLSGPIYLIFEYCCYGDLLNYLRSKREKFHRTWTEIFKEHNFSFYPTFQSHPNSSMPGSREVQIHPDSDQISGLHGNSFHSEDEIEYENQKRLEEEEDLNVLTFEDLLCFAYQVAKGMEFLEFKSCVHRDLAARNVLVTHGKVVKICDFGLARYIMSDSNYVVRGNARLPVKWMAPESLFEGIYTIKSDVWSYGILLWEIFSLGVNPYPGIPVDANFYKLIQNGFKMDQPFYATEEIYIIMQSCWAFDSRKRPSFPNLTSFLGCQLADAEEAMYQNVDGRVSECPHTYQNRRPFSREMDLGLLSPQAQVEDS

[16] = target: Vascular endothelial growth factor receptor 3 (Homo sapiens) (UniProt P35916); conditions: at 0.1 µM
Vascular endothelial growth factor receptor 3 (Homo sapiens), sequence (P35916 whole entry): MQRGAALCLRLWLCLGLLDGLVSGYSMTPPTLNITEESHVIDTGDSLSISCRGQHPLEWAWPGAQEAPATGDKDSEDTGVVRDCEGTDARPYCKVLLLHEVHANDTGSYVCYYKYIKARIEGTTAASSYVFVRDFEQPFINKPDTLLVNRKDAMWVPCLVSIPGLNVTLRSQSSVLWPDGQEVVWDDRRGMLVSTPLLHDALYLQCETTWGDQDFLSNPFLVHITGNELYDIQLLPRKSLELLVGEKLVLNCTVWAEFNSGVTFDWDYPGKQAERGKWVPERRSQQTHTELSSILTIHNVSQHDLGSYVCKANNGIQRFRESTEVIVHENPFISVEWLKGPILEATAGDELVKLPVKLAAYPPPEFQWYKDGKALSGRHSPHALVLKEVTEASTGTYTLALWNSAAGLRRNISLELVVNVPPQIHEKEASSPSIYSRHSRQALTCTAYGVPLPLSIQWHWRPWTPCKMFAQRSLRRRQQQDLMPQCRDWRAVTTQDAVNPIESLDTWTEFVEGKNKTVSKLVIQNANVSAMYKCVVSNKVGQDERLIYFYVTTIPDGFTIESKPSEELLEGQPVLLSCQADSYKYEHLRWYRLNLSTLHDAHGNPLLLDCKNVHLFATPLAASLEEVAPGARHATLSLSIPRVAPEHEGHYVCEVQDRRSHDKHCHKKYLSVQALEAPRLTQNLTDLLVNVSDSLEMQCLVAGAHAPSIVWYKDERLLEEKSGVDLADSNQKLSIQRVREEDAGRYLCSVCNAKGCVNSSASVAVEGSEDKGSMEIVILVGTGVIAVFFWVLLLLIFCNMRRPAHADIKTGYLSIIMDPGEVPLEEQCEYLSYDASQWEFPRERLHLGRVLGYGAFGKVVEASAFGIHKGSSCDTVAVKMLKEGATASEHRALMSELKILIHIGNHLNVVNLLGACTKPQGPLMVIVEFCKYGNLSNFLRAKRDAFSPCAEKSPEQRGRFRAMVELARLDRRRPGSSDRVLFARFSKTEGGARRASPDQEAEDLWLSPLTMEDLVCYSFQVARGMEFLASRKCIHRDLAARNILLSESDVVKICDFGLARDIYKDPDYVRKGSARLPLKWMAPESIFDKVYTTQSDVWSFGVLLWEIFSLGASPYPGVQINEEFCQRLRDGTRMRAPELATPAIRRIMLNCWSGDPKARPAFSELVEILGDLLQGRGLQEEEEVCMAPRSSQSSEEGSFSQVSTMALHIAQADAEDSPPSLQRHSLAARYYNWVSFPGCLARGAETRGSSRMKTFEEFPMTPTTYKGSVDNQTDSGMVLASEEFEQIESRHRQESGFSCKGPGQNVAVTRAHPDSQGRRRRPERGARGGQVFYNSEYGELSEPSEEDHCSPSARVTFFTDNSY

[17] = target: Vascular endothelial growth factor receptor 3 (Homo sapiens) (UniProt P35916); conditions: at 1 µM
[18] = target: Macrophage colony-stimulating factor 1 receptor (Homo sapiens) (UniProt P07333); conditions: at 0.1 µM
Macrophage colony-stimulating factor 1 receptor (Homo sapiens), sequence (P07333 whole entry): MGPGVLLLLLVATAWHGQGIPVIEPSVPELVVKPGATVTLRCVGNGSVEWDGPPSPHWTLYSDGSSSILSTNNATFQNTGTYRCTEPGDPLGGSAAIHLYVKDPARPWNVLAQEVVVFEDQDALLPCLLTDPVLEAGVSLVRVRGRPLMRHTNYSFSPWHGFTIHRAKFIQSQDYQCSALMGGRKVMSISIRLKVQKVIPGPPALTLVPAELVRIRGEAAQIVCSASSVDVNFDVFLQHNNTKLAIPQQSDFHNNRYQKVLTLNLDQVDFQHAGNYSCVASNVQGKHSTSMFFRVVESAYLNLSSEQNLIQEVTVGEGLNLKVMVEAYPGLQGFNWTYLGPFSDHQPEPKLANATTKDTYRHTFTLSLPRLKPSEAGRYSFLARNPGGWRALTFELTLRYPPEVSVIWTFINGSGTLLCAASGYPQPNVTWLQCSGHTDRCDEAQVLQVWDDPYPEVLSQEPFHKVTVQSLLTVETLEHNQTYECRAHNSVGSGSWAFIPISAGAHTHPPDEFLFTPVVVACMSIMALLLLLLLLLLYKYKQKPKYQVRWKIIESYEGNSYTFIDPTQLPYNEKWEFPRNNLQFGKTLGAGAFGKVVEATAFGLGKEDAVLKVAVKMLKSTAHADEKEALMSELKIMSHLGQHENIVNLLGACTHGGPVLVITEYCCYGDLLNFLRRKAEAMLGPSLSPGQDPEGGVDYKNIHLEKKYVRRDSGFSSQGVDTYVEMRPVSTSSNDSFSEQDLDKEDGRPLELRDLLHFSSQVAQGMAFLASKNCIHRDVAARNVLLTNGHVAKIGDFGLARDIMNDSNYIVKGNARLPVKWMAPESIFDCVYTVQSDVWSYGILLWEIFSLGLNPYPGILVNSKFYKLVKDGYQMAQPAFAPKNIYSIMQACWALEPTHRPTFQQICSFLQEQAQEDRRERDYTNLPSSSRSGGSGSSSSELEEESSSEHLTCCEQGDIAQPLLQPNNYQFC

[19] = target: Macrophage colony-stimulating factor 1 receptor (Homo sapiens) (UniProt P07333); conditions: at 1 µM
[20] = target: Tyrosine-protein kinase Fyn (Homo sapiens) (UniProt P06241); conditions: at 0.1 µM
Tyrosine-protein kinase Fyn (Homo sapiens), sequence (P06241 2-537 limits assumed): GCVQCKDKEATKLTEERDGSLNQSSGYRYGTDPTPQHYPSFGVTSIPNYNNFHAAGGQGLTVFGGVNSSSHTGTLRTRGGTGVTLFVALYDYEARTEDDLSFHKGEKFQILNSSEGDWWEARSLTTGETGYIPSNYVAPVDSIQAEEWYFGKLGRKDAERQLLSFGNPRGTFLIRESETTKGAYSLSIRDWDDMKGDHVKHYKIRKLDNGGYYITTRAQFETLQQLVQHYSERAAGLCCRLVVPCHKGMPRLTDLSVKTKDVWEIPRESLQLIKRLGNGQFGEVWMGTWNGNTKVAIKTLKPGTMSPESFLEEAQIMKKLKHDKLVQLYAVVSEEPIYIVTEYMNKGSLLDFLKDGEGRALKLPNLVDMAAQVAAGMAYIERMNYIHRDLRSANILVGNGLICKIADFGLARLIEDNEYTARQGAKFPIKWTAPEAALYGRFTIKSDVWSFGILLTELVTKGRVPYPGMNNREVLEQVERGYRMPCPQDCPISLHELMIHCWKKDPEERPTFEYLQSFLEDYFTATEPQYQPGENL

Row | SMILES | inhibition [1] | inhibition [2] | inhibition [3] | inhibition [4] | inhibition [5] | inhibition [6] | inhibition [7] | inhibition [8] | inhibition [9] | inhibition [10] | inhibition [11] | inhibition [12] | inhibition [13] | inhibition [14] | inhibition [15] | inhibition [16] | inhibition [17] | inhibition [18] | inhibition [19] | inhibition [20]
1 | COc1ccc(-c2cc(-c3c[nH]nc3-c3ccccn3)ccn2)cc1 | 9.71% | 2.15% | 3.74% | 5.8% | 4.88% | 2.87% | 4.34% | 2.27% | 3.19% | 7.56% | 9.65% | 3.67% | 4.38% | 13.4% | 1.61% | 5.28% | 4.26% | 6.09% | 5.24% | 3.23%
2 | CCc1nn2ncccc2c1-c1ccnc(NC2CC2)n1 | 6.61% | 3.1% | 4.93% | 3.32% | 3.36% | 2.16% | 3.98% | 1.99% | 3.9% | 2.26% | 9.21% | 1.29% | 4.87% | -1.9% | 8.73% | 4.93% | 4.12% | 2.72% | 4.83% | 1.74%
3 | COc1ccc2[nH]c3c4[nH]c5ccc(OC)cc5c4c4c(c3c2c1)C(=O)NC4=O | 36.3% | 0.76% | 1.99% | 4.36% | 5.74% | 5.36% | 5.14% | 3.71% | 5.28% | 2.96% | 2.1% | 3.01% | 9.29% | 15.5% | 92.7% | 18.5% | 63.5% | 12.9% | 50.9% | 3.62%
